The values that follow come from PubChem BioAssay (NCI).

Compounds without any hit were thinned out: in the full panel of roughly 83,000, 20% have a hit.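 Treatment: one concentration, 48 hours, 96-well format. Scoring: percent growth, with anything below 10 considered active.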 Unmarked numbers belong to inactive results. Activity calls are given as the source filed them.

Test systems include NCI-H23 lung; NCI-H226 lung; NCI-H322M lung; HOP-62 NSCLC; NCI-H460 lung; HOP-92 NSCLC; NCI-H522 lung; A549/ATCC NSCLC; 786-0 renal; COLO 205 colon; DU-145 prostate; K-562 leukemia; MALME-3M melanoma; MDA-MB-231 breast; RXF 393 renal; SF-268 CNS; SF-295 CNS; SF-539 CNS; UACC-257 melanoma; M14 melanoma.
Common to all, as to assay: NCI-60 one-dose screen, 48 h (100 = growth as untreated, 0 = no growth, -100 = all killed)
Common to all, as to settings: 10 µM unless noted

`CCOC(=O)C1OC1(c1ccccc1)c1ccccc1` (stereo not given): the growth in the test with NCI-H23 lung is 111%; with NCI-H226 lung, 106%; with NCI-H322M lung it was 120%; in the test on HOP-62 NSCLC it was 118%; in the test with NCI-H460 lung it was 109%; with HOP-92 NSCLC, 107%. Moreover, the growth in the test with NCI-H522 lung is 107%; in the test on A549/ATCC NSCLC, 84.3%; with 786-0 renal, 117%; in the test on COLO 205 colon, 119%; in the test with DU-145 prostate, 108%; in the test on K-562 leukemia, 109%. The growth in the test on MALME-3M melanoma was 110%; in the test on MDA-MB-231 breast it was 98.9%; with RXF 393 renal it was 113%; in the test with SF-268 CNS, 94.2%; with SF-295 CNS, 113%; in the test with SF-539 CNS, 106%. In addition, the results for the growth in the test with UACC-257 melanoma and in the test on M14 melanoma were 95.7% and 107%, respectively.

`CC(C)/C=C/CC[C@](C)(O)[C@H]1CC[C@]2(C)[C@@H]1CC[C@@H]1[C@@]3(C)C/C(=C/c4cccc(C(F)(F)F)c4)C(=O)C(C)(C)[C@@H]3CC[C@]12C`: the growth with NCI-H23 lung is 96.3%; in the test on NCI-H226 lung, 94.9%; in the test on NCI-H322M lung, 105%; in the test on HOP-62 NSCLC, 103%; in the test on NCI-H460 lung, 98.6%; in the test with HOP-92 NSCLC, 92.7%. The growth in the test on NCI-H522 lung was 96.2%; in the test with A549/ATCC NSCLC, 85%; in the test with 786-0 renal it was 101%; with COLO 205 colon it was 113%; in the test on DU-145 prostate it was 96.8%; with K-562 leukemia, 86.2%. In addition, the growth is 100% with MALME-3M melanoma; 88.9% with MDA-MB-231 breast; 105% in the test on RXF 393 renal; 93.3% with SF-268 CNS; 101% in the test with SF-295 CNS; 97.6% in the test on SF-539 CNS. The growth is 95.2% with UACC-257 melanoma and 91.5% in the test with M14 melanoma.

Consider `CC(C)c1cc(C(=O)O)c(O)c(C(C)C)c1.CC(C)c1cc(C(=O)O)c(O)c(C(C)C)c1.[Mn]`, for which the growth in the test with NCI-H23 lung is 110%; in the test on NCI-H226 lung it was 103%; in the test with NCI-H322M lung, 110%; in the test with HOP-62 NSCLC, 112%; in the test on NCI-H460 lung it was 102%; in the test with HOP-92 NSCLC, -39.3% (active). For the same compound, the growth in the test with NCI-H522 lung was 79.5%; with A549/ATCC NSCLC it was 99.9%; with 786-0 renal, 101%; in the test with COLO 205 colon, 112%; in the test on DU-145 prostate it was 108%; in the test on K-562 leukemia, 94.8%. For the same compound, the growth in the test with MALME-3M melanoma is 103%; in the test on MDA-MB-231 breast, 103%; in the test on RXF 393 renal, 129%; in the test with SF-268 CNS it was 96.2%; in the test with SF-295 CNS, 107%; in the test on SF-539 CNS, 105%. Further, the growth was 98.8% in the test on UACC-257 melanoma and 107% with M14 melanoma.

In the case of `Cn1cc(-c2csc(-c3cn(CCCN4CCCCC4)c4ccc(F)cc34)n2)c2cccnc21`, the growth in the test on NCI-H23 lung is 89.2%; in the test with NCI-H226 lung it was 91.6%; in the test on NCI-H322M lung, 86.8%; with HOP-62 NSCLC it was 99.3%; in the test on NCI-H460 lung, 96.1%; in the test on HOP-92 NSCLC, 49%. Further, the growth was 103% with NCI-H522 lung; 92.2% in the test on A549/ATCC NSCLC; 40.3% in the test with 786-0 renal; 98.9% in the test with COLO 205 colon; 98% in the test on DU-145 prostate; 0.833% (active) in the test on K-562 leukemia. Also, the growth in the test with MALME-3M melanoma was -43% (active); with MDA-MB-231 breast, 64.2%; with RXF 393 renal it was 64.9%; with SF-268 CNS, 89%; with SF-295 CNS, 99.9%; in the test with SF-539 CNS, 83.6%. Moreover, the growth with UACC-257 melanoma is 70.6%; in the test on M14 melanoma, -73.4% (active).

`O=C1C(=O)c2ccccc2C(O)=C1CCCc1ccc(C2CCCCC2)cc1`: the growth with NCI-H23 lung was 36.9%; in the test with NCI-H226 lung it was 47.1%; in the test on NCI-H322M lung it was 81.3%; with HOP-62 NSCLC it was 44%; in the test on NCI-H460 lung, 7.15% (active); in the test with HOP-92 NSCLC, 40.7%. Besides, the growth in the test on NCI-H522 lung is 54.7%; with A549/ATCC NSCLC it was 21.1%; in the test with 786-0 renal, 30.8%; with COLO 205 colon it was 42.6%; in the test on DU-145 prostate it was 39.2%; in the test with K-562 leukemia it was 32.8%. In addition, the growth with MALME-3M melanoma is 87.9%; in the test with MDA-MB-231 breast, 52.1%; with RXF 393 renal, 67.2%; in the test with SF-268 CNS, 38.1%; with SF-295 CNS, 39.7%; with SF-539 CNS, 29.2%. Besides, the growth with UACC-257 melanoma is 34.9%; in the test with M14 melanoma, 56.3%.

As for `COc1ccc(C2CC(=O)c3c(nc4ccc(Cl)cc4c3N)C2)cc1` (stereo not given), the growth is 102% with NCI-H23 lung; 104% in the test on NCI-H226 lung; 104% in the test on NCI-H322M lung; 109% in the test on HOP-62 NSCLC; 104% in the test with NCI-H460 lung; 98.3% in the test with HOP-92 NSCLC. In addition, the growth in the test with NCI-H522 lung is 100%; with A549/ATCC NSCLC it was 106%; with 786-0 renal it was 97%; with COLO 205 colon, 114%; in the test with DU-145 prostate it was 101%; with K-562 leukemia it was 93.4%. Further, the growth with MALME-3M melanoma was 106%; with MDA-MB-231 breast, 114%; with RXF 393 renal, 99.3%; in the test on SF-268 CNS it was 108%; with SF-295 CNS, 95.4%; in the test on SF-539 CNS it was 107%. Further, the growth was 113% with UACC-257 melanoma and 103% in the test with M14 melanoma.

Take `COc1ccc(OC)c(-c2c(C#N)c(-c3ccco3)nc3c2c(-c2ccccc2)nn3-c2ccccc2)c1`: the growth with NCI-H23 lung is 96.7%; in the test with NCI-H226 lung it was 90.1%; in the test on NCI-H322M lung, 103%; with HOP-62 NSCLC it was 106%; in the test with NCI-H460 lung, 101%; in the test on HOP-92 NSCLC, 78.5%. The growth with NCI-H522 lung was 81.9%; in the test with A549/ATCC NSCLC, 94.9%; with 786-0 renal, 100%; in the test with COLO 205 colon it was 119%; with DU-145 prostate, 102%; with K-562 leukemia it was 105%. In addition, the growth in the test on MALME-3M melanoma is 112%; with MDA-MB-231 breast, 90%; with RXF 393 renal it was 99.8%; with SF-268 CNS it was 96.2%; in the test on SF-295 CNS it was 98.9%; in the test on SF-539 CNS it was 92.6%. Besides, the growth was 99.7% with UACC-257 melanoma and 108% with M14 melanoma.

Turning to `COc1cc(/C=N/NC(=S)NNC(=S)NC2CCCCC2)cc(OC)c1OC`, the growth in the test with NCI-H23 lung was 97.4%; in the test with NCI-H226 lung, 91.2%; with NCI-H322M lung it was 93.7%; in the test with HOP-62 NSCLC, 94.8%; in the test with NCI-H460 lung, 97.1%; in the test with HOP-92 NSCLC it was 91.2%. The growth was 89.3% with NCI-H522 lung; 100% in the test on A549/ATCC NSCLC; 102% in the test with 786-0 renal; 102% in the test on COLO 205 colon; 92.5% in the test with DU-145 prostate; 88.6% with K-562 leukemia. In addition, the growth in the test on MALME-3M melanoma is 95.2%; in the test with MDA-MB-231 breast, 77.2%; in the test on RXF 393 renal, 95.6%; in the test with SF-268 CNS, 102%; with SF-295 CNS, 98.7%; with SF-539 CNS, 94.8%. For the same compound, the growth in the test with UACC-257 melanoma was 107%; with M14 melanoma, 95.2%.
